Assay outcomes (PubChem BioAssay)
The list is not random: actives were taken first. Their share in the collection is about 6.1%.
D3 ag = qHTS of D3 Dopamine Receptor Agonist: qHTS; AID 652048, 2013; D(3) dopamine receptor (Homo sapiens), P35462; 0.58% of 410,000 active; D3R DiscoveRx beta-arrestin cells, luminescence, 90 min; max activation, %; in the data active = max activation above about 30%; also: 0% is about no effect
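Agonist-mode cell screen: cells plated at 1500/well and incubated overnight at 37 °C, then exposed to library compounds for 90 min at 37 °C. Detection reagent was added for 30–60 min at room temperature, and luminescence was read.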
D1 PAM = Potentiators of Human D1 Dopamine Receptor: qHTS; D(1A) dopamine receptor (Homo sapiens), P21728; HEK293 TREx D1 cells, calcium flux, dopamine EC20 potentiation; potentiation, % at 10 µM; 0.036% of 360,000 active; in the data active = potentiation above about 30%; also: 0% is about no effect
Target sequence (P21728 whole entry, looked up): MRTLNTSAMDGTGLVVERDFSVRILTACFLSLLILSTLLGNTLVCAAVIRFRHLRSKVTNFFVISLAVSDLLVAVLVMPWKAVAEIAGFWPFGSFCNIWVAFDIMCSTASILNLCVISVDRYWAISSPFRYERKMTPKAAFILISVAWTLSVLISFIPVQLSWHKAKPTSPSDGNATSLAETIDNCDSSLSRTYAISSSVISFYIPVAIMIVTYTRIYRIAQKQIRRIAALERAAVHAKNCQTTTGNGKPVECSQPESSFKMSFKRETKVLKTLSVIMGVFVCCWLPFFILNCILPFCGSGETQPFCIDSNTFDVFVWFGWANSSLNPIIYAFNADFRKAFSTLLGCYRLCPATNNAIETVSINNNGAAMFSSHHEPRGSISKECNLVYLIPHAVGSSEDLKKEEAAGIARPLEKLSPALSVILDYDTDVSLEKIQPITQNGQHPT
D3 antag = qHTS of D3 Dopamine Receptor Antagonist: qHTS | AID 652054, 2013 | D3R cells, DiscoveRx beta-arrestin luminescence, antagonist mode; stronger effect = lower value | max response, negative = inhibition, % | 2.5% of 360,000 active; in the data active = max response below about -50%; also: % is scaled to controls: 0 for no effect and ±100 for the full control effect
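Cells plated overnight at 1500 cells/well, then exposed to library compounds with dopamine controls for 90 minutes at 37 degrees C. DiscoveRx reagent added for 30–60 minutes at room temperature; luminescence read, quantitative HTS format.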
D1 ag = Allosteric Agonists of the Human D1 Dopamine Receptor: qHTS | HEK293 T-REx D1 cells, calcium flux, agonist mode | 1% of 360,000 active | activation, % at 2 µM | D(1A) dopamine receptor (Homo sapiens), P21728; in the data active = activation above about 30%; also: 0% is about no effect
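Agonism was scored from calcium flux recorded over 180 s (1 read/s) after pintool compound addition, following a 10-cycle baseline. Cells were inducible force-coupled HEK293 TREx D1, plated overnight at 30 C and loaded with no-wash calcium dye.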
D1 antag = Antagonist of Human D 1 Dopamine Receptor: qHTS | AID 504652, 2011 | D(1A) dopamine receptor (Homo sapiens), P21728 | activity change, negative = inhibition, % at 10 µM | 3.2% of 360,000 active | HEK293 TREx D1 cells, calcium flux, dopamine EC80; stronger effect = lower value; in the data active = activity change below about -30%; also: % is scaled to controls: 0 for no effect and ±100 for the full control effect
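Allosteric or orthosteric antagonism assessed as attenuation of the calcium response to EC80 dopamine, added 180 s after compound, in induced HEK293 Trex D1 cells loaded with no-wash calcium dye.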
* marks the source's active call; other numbers are inactive results; ? = inconclusive; nt = no result shown; ! = not confirmed by another sample.

SMILES	D3 ag	D1 PAM	D3 antag	D1 ag	D1 antag
COc1cccc(C(NC(=O)C2CCN(CCCOc3ccccc3)CC2)c2ccccn2)c1 (stereo unspecified)	-21	nt	-89*	nt	nt
CCOC(=O)C1CCN(Cc2nc3ccc(Cl)cc3n2CCO)CC1	0	-8	-66*	1	0
COc1cc(OC)c(C2CC(=O)N3CN(C)CSC3=C2C#N)cc1OC (stereo unspecified)	-8	-7	-17	2	-38*
c1ccc(CN2CCN(CCOCCOc3cccc4ccccc34)CC2)cc1	-15	-9	?	22	-43*
CSCCC(NC(=O)c1cccc(S(=O)(=O)N2CCOCC2)c1)C(=O)Nc1ccc(F)cc1 (stereo unspecified)	-10	-2	-24	3	8
CCC(=O)c1ccc(OCC(O)CN2CCN(c3ccccn3)CC2)cc1 (stereo unspecified)	91*	11	-20	4	-10
COc1cccc(NC(=O)C2(C)CCN2C(=O)CCc2ccc(Cl)cc2Cl)c1 (stereo unspecified)	-5	nt	-60*	nt	nt
Oc1ccc2ccccc2c1CN1CCN(c2ccccc2F)CC1	-6	0	-95*	2	3
COc1ccc(-c2nc3ccccc3n2Cc2ccc(C)cc2)cc1	0	-4	?	3	-14
O=S1(=O)[C@H]2CC3O[C@]2(C[C@@H]3c2ccc(F)cc2)CN1Cc1ccc(Cl)cc1	-19	-10	0	2	-12
O=C(C1CC1)N1CCN(c2nc3ccc(F)cc3s2)CC1	4	2	nt	5	nt
Cc1nn(CC(=O)NCCc2ccco2)c(=O)c2nn(-c3ccccc3)c(C)c12	-5	-6	-11	0	3
N#CCc1ccc(OCCCN2CCC(C(O)(c3ccccc3)c3ccccc3)CC2)cc1	-18	nt	-68*	nt	nt
CC(=O)c1ccc(OC2(C)CCN(CCOc3ccc(C)cc3)C2)cc1 (stereo unspecified)	48*	nt	-18	nt	nt
COCc1ccc(C(=O)N2CCCC(N(C)Cc3ccccc3)C2)s1 (stereo unspecified)	-29	1	-11	2	7
Cc1cccc2c1-c1sc(C(=O)NCCCN3CCCC(C)C3)cc1CO2 (stereo unspecified)	-10	-19	-76*	19	-51*
Cc1nc2ccc([N+](=O)[O-])cc2c(=O)n1Cc1ccc(F)cc1	7	-5	8	7	-32*
COc1ccc(NC(=O)CN2CCN(c3nc(-c4cccc(OC)c4)cs3)CC2)cc1	4	-26	-9	2	-37*
CCOc1ccc(C(=O)Nc2c(C(=O)c3ccccc3)oc3ccccc23)cc1	2	4	nt	143*	7
Cc1nc2nc(SCC(=O)C(C)(C)C)[nH]c2cc1Br	-15	-8	52	0	-47*
O=C(Nc1sc2c(c1C(=O)NCc1cccnc1)CCCC2)c1ccco1	-1	4	33	2	-32*
COCCNC(=O)/C(C#N)=C/c1cc(C)n(C2CCCCC2)c1C	2	-5	-2	2	-17
CCN(c1ccccc1)S(=O)(=O)c1c(C)nc2scc(C)n2c1=O	4	3	nt	0	0
Cc1ccc(NC(=O)c2sc3nc4c(cc3c2N)CN(Cc2ccccc2)CC4)cc1	7	2	nt	6	8
CC(=O)NC1CC2CCCC(C1)N2CC(=O)NCc1ccc(F)cc1 (stereo unspecified)	-2	0	22	-2	9
SMILES	D3 ag	D1 PAM	D3 antag	D1 ag	D1 antag
O=C(NCc1ccc(Cl)cc1)C(=O)NCC(c1cccnc1)N1CCN(c2ccccc2)CC1 (stereo unspecified)	0	-1	nt	1	4
Cc1noc(C)c1CSCC(=O)Oc1ccc(N(C)S(=O)(=O)c2ccc(Cl)cc2)cc1	36*	-7	-4	19	-13
O=c1c2ccc([N+](=O)[O-])cc2ncn1CCOc1ccc(Cl)cc1	6	-7	62	0	-12
COc1ccccc1S(=O)(=O)Cc1ccc(C(=O)N2CCN(c3ccccc3)CC2)o1	3	-4	0	4	-8
Cc1ccc(S(=O)(=O)N(Cc2ccccc2)Cc2ccco2)cc1	-17	-9	7	11	-31*
CCCCN(CCCC)CCNC(=O)c1cn(C)c2ccc(S(=O)(=O)N3CCOCC3)cc2c1=O	6	1	nt	0	-35*
CSCC[C@@H](C(=O)NCCCCCCCCCCC(=O)N1CCNCC1)n1cc(CCO)nn1	7	-9	-28	2	-36*
COc1cc(OC)c(N(C)C(=O)c2c(C)oc3ncn(CC(C)C)c(=O)c23)cc1Cl	4	3	nt	0	0
CCOC(=O)c1cccnc1SCC(=O)N(C)c1ccccc1	10	1	17	5	-44*
COc1ccc(N(C(C)C(=O)NCCSCc2cccc(Cl)c2)S(C)(=O)=O)cc1 (stereo unspecified)	-6	-10	-23	3	-7
CCOC(=O)c1cc(-c2ccc(F)cc2)n(CCC(=O)NC2CCC(C)CC2)c1C (stereo unspecified)	0	0	nt	3	7
O=C(O)C1=C(CSc2nnnn2CS(=O)(=O)O)CS[C@@H]2[C@H](NC(=O)[C@H](O)c3ccccc3)C(=O)N12	-9	nt	nt	nt	nt
Cc1ccccc1-c1nc2c3c(-c4ccccc4)c(-c4ccccc4)oc3ncn2n1	8	-1	nt	3	-9
C=C(C)Cn1c2ccc(NC(=O)CCc3cccc(Cl)c3)cc2c(=O)n1C	45*	nt	7	nt	nt
Nc1ncnc2c1ncn2[C@@H]1O[C@H](CNCc2c(OCc3ccccc3F)ccc3ccccc23)[C@@H](O)[C@H]1O	9	nt	20	nt	nt
Cc1nn(CC(=O)NCc2ccc(OC(C)C)cc2)c(=O)c2c(C)n(-c3ccc(Cl)cc3)nc12	13	-1	nt	1	1
O=C(CCc1nc2ccccc2c(=O)[nH]1)NCc1ccco1	-5	0	10	4	-3
CN(C)S(=O)(=O)c1ccc2c(c1)/C(=C/c1cc3c([nH]1)CCCC3)C(=O)N2	-94	0	-86*	171*	-28
Cc1ccc(N2CC(NC(=O)Cc3ccc(F)cc3)CC2=O)cc1C (stereo unspecified)	6	-2	nt	-3	nt
CC(C)OC(=O)Nc1ccc2nc(-c3cscn3)[nH]c2c1	3	nt	nt	nt	nt
COc1cc(N(Cc2ccccc2)Cc2ccccc2)c2ncn(C(C)C)c2c1	5	-6	-30	0	-3
CC(C)CCNC(=S)Nc1ccc([N+](=O)[O-])cc1	-5	-3	-13	34*	-46*
CC(NCC1COc2ccccc2O1)C1COc2ccccc2O1 (stereo unspecified)	-23	0	-63*	1	-2
